The record followed here is the supplement of paper PMC10037445.

Structures are written as SMILES. Over roughly 2,900 compounds, “NF-kB SEAP reporter activity, fold change vs agonist alone” has its median near 0.99; the highest 2% begin near 2.6. The entries come from a sample that favours the highest values as a whole.

In experiment [1] the test system is RAW-Dual. Put plainly: NF-kB SEAP reporter activity, fold change vs agonist alone; higher = enhanced NF-kB activity. In short, it runs like this: (§1)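 RAW-Dual macrophages were seeded in DMEM at 50,000 cells/well in 384-well plates, given 50 nL of library stock by pin tool, and given a PRR agonist 1 h later. Plates were held at 37 °C, 5% CO2 for 20 hours, after which supernatant was read for IRF by QuantiLuc luminescence and for NF-κB by QuantiBlue absorbance at 620 nm. Reporter activity is expressed as fold change over wells that received agonist alone. A well was called cytotoxic when IncuCyte confluency fell below 70% of agonist controls in both mask sets.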

Experiment [2] deals with RAW-Dual. Put plainly: NF-kB SEAP reporter activity, fold change vs agonist alone; cytotoxicity flag (confluency mask): not cytotoxic; higher = enhanced NF-kB activity. The gist of the method:
as §1

Experiment [3] concerns RAW-Dual. Put plainly: NF-kB SEAP reporter activity, fold change vs agonist alone; cytotoxicity flag (confluency mask): cytotoxic (confluency <70% of control); higher = enhanced NF-kB activity. In short, it runs like this:
as §1

Where [4] appears, read: library stock concentration (final ~1000-fold dilution): 10 mM, cytotoxicity flag (confluency mask): not cytotoxic, agonist: Imiquimod (TLR7) […].
The mark [5] stands for this setting: library stock concentration (final ~1000-fold dilution): 10 mM, cytotoxicity flag (confluency mask): not cytotoxic, agonist: MPLA (TLR4) […].
The mark [6] stands for this setting: library stock concentration (final ~1000-fold dilution): 10 mM, cytotoxicity flag (confluency mask): cytotoxic (confluency <70% of control), agonist: Imiquimod (TLR7) […].
Where [7] appears, read: library stock concentration (final ~1000-fold dilution): 10 mM, cytotoxicity flag (confluency mask): cytotoxic (confluency <70% of control), agonist: MPLA (TLR4) […].
Where [8] appears, read: agonist: ODN 1826 (TLR9) 0.5 ug/mL.
[9] abbreviates: agonist: Pam2CSK4 (TLR2/6) 0.1 ug/mL.
Setting [10] is: agonist: Pam3CSK4 (TLR2/1) 0.1 ug/mL.
Where [11] appears, read: library stock concentration (final ~1000-fold dilution): 10 mM water, cytotoxicity flag (confluency mask): not cytotoxic, agonist: Imiquimod (TLR7) […].
Where [12] appears, read: library stock concentration (final ~1000-fold dilution): 10 mM water, cytotoxicity flag (confluency mask): not cytotoxic, agonist: MPLA (TLR4) […].

On to `O=C(O)CN1C(=O)c2cccc3cccc(c23)C1=O`, for which the “NF-kB SEAP reporter activity” value turned out to be 0.931 in the experiment on RAW-Dual [1] (setting [4]) and 1.03 in the experiment with RAW-Dual [1] (setting [5]).

Turning to `O=C(CCCCCN1C(=O)c2cccc3cccc(c23)C1=O)NO`, the “NF-kB SEAP reporter activity” value was found to be 1.51 with RAW-Dual [1] (setting [6]) and 2.33 in the experiment on RAW-Dual [1] (setting [7]).

For the compound `COc1ccc(-n2c(SCCCN3C(=O)c4cccc5cccc(c45)C3=O)nnc2-c2ccncc2)cc1` (library stock concentration (final ~1000-fold dilution): 10 mM), the “NF-kB SEAP reporter activity” value was determined as 2.06 in the experiment with RAW-Dual [2] (agonist: LPS (TLR4) 0.1 ug/mL), 1.17 with RAW-Dual [2] (setting [8]), 1.3 in the experiment on RAW-Dual [2] (setting [9]) and 2.18 in the experiment with RAW-Dual [2] (setting [10]).

As to `CCCCCOc1ccc(-c2cc(-c3ccc(C(=O)NC4CC(O)C(O)NC(=O)C5C(O)C(C)CN5C(=O)C(C(O)CC(N)=O)NC(=O)C(C(O)C(O)c5ccc(O)c(OS(=O)(=O)O)c5)NC(=O)C5CC(O)CN5C(=O)C(C(C)O)NC4=O)cc3)no2)cc1` (stereo not drawn), the “NF-kB SEAP reporter activity” value with RAW-Dual [1] (setting [11]) is 0.949; in the experiment with RAW-Dual [1] (setting [12]), 1.14.

With `CCC(C)CC(C)CCCCCCCCC(=O)NC1CC(O)C(NCCN)NC(=O)C2C(O)CCN2C(=O)C(C(O)CCN)NC(=O)C(C(O)C(O)c2ccc(O)cc2)NC(=O)C2CC(O)CN2C(=O)C(C(C)O)NC1=O` (stereo not drawn) (library stock concentration (final ~1000-fold dilution): 10 mM water), the “NF-kB SEAP reporter activity” value worked out at 1.29 in the experiment on RAW-Dual [2] (agonist: LPS (TLR4) 0.1 ug/mL), 1.08 in the experiment on RAW-Dual [2] (setting [8]), 1.09 with RAW-Dual [2] (setting [9]) and 0.968 with RAW-Dual [2] (setting [10]).

On to `CCCCCOc1ccc(-c2cc(-c3ccc(C(=O)NC4CC(O)C(O)NC(=O)C5C(O)C(C)CN5C(=O)C(C(O)CC(N)=O)NC(=O)C(C(O)C(O)c5ccc(O)c(OS(=O)(=O)O)c5)NC(=O)C5CC(O)CN5C(=O)C(C(C)O)NC4=O)cc3)no2)cc1` (stereo not drawn) (library stock concentration (final ~1000-fold dilution): 10 mM water), for which the “NF-kB SEAP reporter activity” value in the experiment on RAW-Dual [2] (agonist: LPS (TLR4) 0.1 ug/mL) was 1.2; with RAW-Dual [2] (setting [8]) it was 1.05; in the experiment with RAW-Dual [2] (setting [9]), 0.968; in the experiment on RAW-Dual [2] (setting [10]), 1.09.

On to `CCCCCOc1ccc(-c2ccc(-c3ccc(C(=O)NC4CC(O)C(O)NC(=O)C5C(O)C(C)CN5C(=O)C(C(C)O)NC(=O)C(C(O)C(O)c5ccc(O)cc5)NC(=O)C5CC(O)CN5C(=O)C(C(C)O)NC4=O)cc3)cc2)cc1` (stereo not drawn) (library stock concentration (final ~1000-fold dilution): 10 mM), for which the “NF-kB SEAP reporter activity” value in the experiment on RAW-Dual [3] (agonist: LPS (TLR4) 0.1 ug/mL) worked out at 3.72; in the experiment with RAW-Dual [3] (setting [8]), 0.545; in the experiment with RAW-Dual [3] (setting [9]) it was 1.28; in the experiment with RAW-Dual [3] (setting [10]), 1.42.

For `CCC(C)CC(C)CCCCCCCCC(=O)NC1CC(O)C(NCCN)NC(=O)C2C(O)CCN2C(=O)C(C(O)CCN)NC(=O)C(C(O)C(O)c2ccc(O)cc2)NC(=O)C2CC(O)CN2C(=O)C(C(C)O)NC1=O` (stereo not drawn), the entries for the “NF-kB SEAP reporter activity” value in the experiment on RAW-Dual [1] (setting [11]) and with RAW-Dual [1] (setting [12]) were 0.901 and 0.866, respectively.

For `CCCCCOc1ccc(-c2ccc(-c3ccc(C(=O)NC4CC(O)C(O)NC(=O)C5C(O)C(C)CN5C(=O)C(C(C)O)NC(=O)C(C(O)C(O)c5ccc(O)cc5)NC(=O)C5CC(O)CN5C(=O)C(C(C)O)NC4=O)cc3)cc2)cc1` (stereo not drawn), the “NF-kB SEAP reporter activity” value in the experiment with RAW-Dual [1] (setting [6]) turned out to be 1.67; in the experiment on RAW-Dual [1] (setting [7]) it was 2.43.

Take `Cn1ncc(Cl)c1-c1cc(C(=O)NC(CN)Cc2ccc(F)c(F)c2)oc1Cl` (stereo not drawn): the “NF-kB SEAP reporter activity” value in the experiment on RAW-Dual [1] (setting [4]) and in the experiment with RAW-Dual [1] (setting [5]) was 1.61 throughout.

With `Cn1ncc(Cl)c1-c1cc(C(=O)NC(CN)Cc2ccc(F)c(F)c2)oc1Cl` (stereo not drawn) (library stock concentration (final ~1000-fold dilution): 10 mM), the “NF-kB SEAP reporter activity” value in the experiment on RAW-Dual [2] (agonist: LPS (TLR4) 0.1 ug/mL) was determined as 1.03; with RAW-Dual [2] (setting [8]), 2.35; with RAW-Dual [2] (setting [9]), 1.07; in the experiment with RAW-Dual [2] (setting [10]), 1.44.

Turning to `CCOC(=O)C(CCc1ccccc1)NC(C)C(=O)N1Cc2ccccc2CC1C(=O)O.Cl` (stereo not drawn) (library stock concentration (final ~1000-fold dilution): 10 mM), the “NF-kB SEAP reporter activity” value with RAW-Dual [2] (agonist: LPS (TLR4) 0.1 ug/mL) came out at 0.94; with RAW-Dual [2] (setting [8]), 1.07; in the experiment with RAW-Dual [2] (setting [9]), 1.26; in the experiment on RAW-Dual [2] (setting [10]) it was 1.05.

With `CCOC(=O)C(CCc1ccccc1)NC(C)C(=O)N1Cc2ccccc2CC1C(=O)O.Cl` (stereo not drawn), the “NF-kB SEAP reporter activity” value came to 1.02 in the experiment with RAW-Dual [1] (setting [4]) and 1.03 in the experiment with RAW-Dual [1] (setting [5]).

Take `CC(Nc1ncnc2[nH]cnc12)c1cc2cccc(Cl)c2c(=O)n1-c1ccccc1` (stereo not drawn) (library stock concentration (final ~1000-fold dilution): 10 mM): the “NF-kB SEAP reporter activity” value in the experiment with RAW-Dual [2] (agonist: LPS (TLR4) 0.1 ug/mL) came to 0.744; in the experiment with RAW-Dual [2] (setting [8]) it was 0.653; with RAW-Dual [2] (setting [9]), 0.665; with RAW-Dual [2] (setting [10]), 0.549.

Turning to `CC(Nc1ncnc(N)c1C#N)c1cc2cccc(-c3ccc(=O)n(C)c3)c2c(=O)n1C(C)C` (stereo not drawn), the results for the “NF-kB SEAP reporter activity” value in the experiment with RAW-Dual [1] (setting [4]) and in the experiment on RAW-Dual [1] (setting [5]) were 1.22 and 2.8, respectively.

Regarding `CC(Nc1ncnc(N)c1C#N)c1cc2cccc(-c3ccc(=O)n(C)c3)c2c(=O)n1C(C)C` (stereo not drawn) (library stock concentration (final ~1000-fold dilution): 10 mM), the “NF-kB SEAP reporter activity” value in the experiment on RAW-Dual [2] (agonist: LPS (TLR4) 0.1 ug/mL) was found to be 4.83; in the experiment with RAW-Dual [2] (setting [8]), 0.722; in the experiment with RAW-Dual [2] (setting [9]), 1.22; with RAW-Dual [2] (setting [10]), 3.02.

Take `CC(NC(=O)c1c(N)nn2cccnc12)c1cc2cccc(C#Cc3cnn(C)c3)c2c(=O)n1-c1ccccc1` (stereo not drawn) (library stock concentration (final ~1000-fold dilution): 10 mM): the “NF-kB SEAP reporter activity” value stood at 2.34 with RAW-Dual [2] (agonist: LPS (TLR4) 0.1 ug/mL), 1.3 with RAW-Dual [2] (setting [8]), 0.628 in the experiment with RAW-Dual [2] (setting [9]) and 0.931 in the experiment on RAW-Dual [2] (setting [10]).

`CC(Nc1ncnc2[nH]cnc12)c1cc2cccc(Cl)c2c(=O)n1-c1ccccc1` (stereo not drawn): the “NF-kB SEAP reporter activity” value in the experiment with RAW-Dual [1] (setting [4]) turned out to be 0.473; in the experiment on RAW-Dual [1] (setting [5]) it was 0.709.

As to `CC(NC(=O)c1c(N)nn2cccnc12)c1cc2cccc(C#Cc3cnn(C)c3)c2c(=O)n1-c1ccccc1` (stereo not drawn), the “NF-kB SEAP reporter activity” value is 1.18 in the experiment with RAW-Dual [1] (setting [4]) and 1.44 with RAW-Dual [1] (setting [5]).

As for `Cc1cccc(C)c1OCC(=O)NC(Cc1ccccc1)C(O)CC(Cc1ccccc1)NC(=O)C(C(C)C)N1CCCNC1=O` (stereo not drawn), the “NF-kB SEAP reporter activity” value in the experiment with RAW-Dual [1] (setting [4]) is 1.63; in the experiment on RAW-Dual [1] (setting [5]) it was 2.06.

Take `Cc1cccc(C)c1OCC(=O)NC(Cc1ccccc1)C(O)CC(Cc1ccccc1)NC(=O)C(C(C)C)N1CCCNC1=O` (stereo not drawn) (library stock concentration (final ~1000-fold dilution): 10 mM): the “NF-kB SEAP reporter activity” value in the experiment on RAW-Dual [2] (agonist: LPS (TLR4) 0.1 ug/mL) came to 1.37; with RAW-Dual [2] (setting [8]), 2.09; in the experiment with RAW-Dual [2] (setting [9]), 0.396; in the experiment on RAW-Dual [2] (setting [10]), 1.03.

For `Cc1ccc(S(=O)(=O)O)cc1.NC(=O)c1cccc2cn(-c3ccc(C4CCCNC4)cc3)nc12` (stereo not drawn), the “NF-kB SEAP reporter activity” value in the experiment on RAW-Dual [1] (setting [4]) is 0.663; with RAW-Dual [1] (setting [5]), 1.04.

With `Cc1ccc(S(=O)(=O)O)cc1.NC(=O)c1cccc2cn(-c3ccc(C4CCCNC4)cc3)nc12` (stereo not drawn) (library stock concentration (final ~1000-fold dilution): 10 mM), the “NF-kB SEAP reporter activity” value in the experiment on RAW-Dual [2] (agonist: LPS (TLR4) 0.1 ug/mL) worked out at 1.04; in the experiment on RAW-Dual [2] (setting [8]), 0.181; with RAW-Dual [2] (setting [9]), 1.41; in the experiment with RAW-Dual [2] (setting [10]), 1.1.
